One assay concerns Staphylococcus aureus. Kind of assay: Antibacterial activity against Staphylococcus aureus MRSA ATCC 43300 (CO-ADD:GP_020); MIC in CAMBH media using NBS plates, by Resazurin F(560/590). Type of assay: functional. As to conditions: Concentration 20 uM, ASSAY_TEST Inhibition of Bacterial Growth, detection method Resazurin, Fluorescence (ex560/em590), MEDIA CAMHB, plate type 384well, CORNING #3640, time 18 hr. (Alamar Blue is a resazurin reagent that responds to reducing activity.)

The test system of the next assay is Acinetobacter baumannii. Kind of assay: Antibacterial activity against Acinetobacter baumannii ATCC 19606 (CO-ADD:GN_034); MIC in CAMBH media using NBS plates, by Resazurin F(560/590). Type of assay: functional. The note with it: Concentration 20 uM, ASSAY_TEST Inhibition of Bacterial Growth, detection method Resazurin, Fluorescence (ex560/em590), MEDIA CAMHB, plate type 384well, CORNING #3640, time 18 hr.

The subject of a further assay is Escherichia coli. Kind of assay: Antibacterial activity against Escherichia coli ATCC 25922 (CO-ADD:GN_001); MIC in CAMBH media using NBS plates, by Resazurin F(560/590). As to conditions: Concentration 20 uM, ASSAY_TEST Inhibition of Bacterial Growth, detection method Resazurin, Fluorescence (ex560/em590), MEDIA CAMHB, plate type 384well, CORNING #3640, time 18 hr. The class given is functional.

The next assay deals with Klebsiella pneumoniae. The note with it: Concentration 20 uM; ASSAY_TEST Inhibition of Bacterial Growth; detection method Absorption (OD600); MEDIA CAMHB; plate type 384well; NBS; CORNING #3640; time 18 hr.
The test system of the next assay is Candida albicans. The note with it: 20 µM.
A further assay deals with Cryptococcus neoformans. The note with it: Concentration 20 uM; ASSAY_TEST Inhibition of Fungal Growth; detection method Resazurin; Absorption (OD600-OD570); plate type 384well; NBS; CORNING #3640.

Each structure is given as a SMILES string. For part of these data: Results with a measured potency or affinity are listed apart.

As a reminder, the Inhibition is the change of the read-out against control, counted positive when it falls.

On to `COc1ccccc1/C=C1\Cc2ccccc2C1=O`, for which the Inhibition is -0.35% in the assay on Staphylococcus aureus; 7.42% in the assay on Acinetobacter baumannii; -7.65% with Escherichia coli; 12% with Klebsiella pneumoniae; 10.8% in the assay with Candida albicans; -2% in the assay with Cryptococcus neoformans.
Regarding `O=C(NC(=S)Nc1cc(Cl)ccc1O)c1cccc(Br)c1`, the Inhibition in the assay with Staphylococcus aureus is 15.1%; with Acinetobacter baumannii, 1.75%; in the assay with Escherichia coli, -0.44%; in the assay with Klebsiella pneumoniae it was 14.73%; in the assay on Candida albicans, -2.09%; in the assay with Cryptococcus neoformans it was -0.86%.
`CC(=O)OCCn1c2nc(=O)[nH]c(=O)c-2nc2cc(C)c(C)cc21`: the Inhibition is -0.64% in the assay on Staphylococcus aureus; -11.64% with Acinetobacter baumannii; 4.08% in the assay with Escherichia coli; 3.5% in the assay on Klebsiella pneumoniae; -0.26% in the assay on Candida albicans; -7.97% in the assay with Cryptococcus neoformans.
On to `CC(=O)Nc1ccc2cc3ccc(NC(C)=O)cc3nc2c1`, for which the Inhibition in the assay with Staphylococcus aureus was 13.51%; with Acinetobacter baumannii, 10.7%; in the assay with Escherichia coli it was 0.73%; in the assay on Klebsiella pneumoniae it was 15.61%; in the assay with Candida albicans, 3.5%; in the assay on Cryptococcus neoformans, -4.12%.
In the case of `Nc1ccc(/N=N/c2ccc(O)cc2)c(N)n1`, the Inhibition with Staphylococcus aureus was -3.88%; in the assay on Acinetobacter baumannii, -10.7%; in the assay on Escherichia coli, 0%; in the assay on Klebsiella pneumoniae, 0.93%; with Candida albicans, 0.86%; in the assay with Cryptococcus neoformans, -14.36%.
`O=C1c2ccccc2C(=Cc2cccnc2)c2ccccc21`: the Inhibition in the assay with Staphylococcus aureus was 8.79%; in the assay on Acinetobacter baumannii, -7.39%; in the assay on Escherichia coli, 6.86%; in the assay on Klebsiella pneumoniae, 10.23%; in the assay with Candida albicans, 9.01%; in the assay on Cryptococcus neoformans, -9.38%.
For the molecule `NC(=O)c1ncn2c(=O)n(CCCl)nnc12` [MITOZOLOMIDE], the Inhibition was -4.1% in the assay on Staphylococcus aureus; 10.43% in the assay with Acinetobacter baumannii; 3.54% in the assay with Escherichia coli; 6.17% in the assay on Klebsiella pneumoniae; 2.26% with Candida albicans; -10.87% with Cryptococcus neoformans.
`Cc1cccc(C)c1NC(=O)NCc1ccco1`: the Inhibition in the assay on Staphylococcus aureus is -11.45%; in the assay with Acinetobacter baumannii, 7.13%; in the assay with Escherichia coli it was 6.33%; with Klebsiella pneumoniae it was 8.14%; in the assay on Candida albicans, 2.89%; in the assay with Cryptococcus neoformans it was -10.4%.
Regarding `CC1=CC(C)(C)Nc2ccc(Cc3ccc4c(c3)C(C)=CC(C)(C)N4)cc21`, the Inhibition is 2.44% in the assay on Staphylococcus aureus; 4.53% in the assay with Acinetobacter baumannii; -20.49% in the assay with Escherichia coli; -0.68% in the assay with Klebsiella pneumoniae; 14.9% in the assay on Candida albicans; 28.4% in the assay on Cryptococcus neoformans.
As for `O=C(Nc1ccc(Cl)cc1)Nc1cccc2nsnc12`, the Inhibition is 6.14% in the assay on Staphylococcus aureus; 9.14% with Acinetobacter baumannii; -11.2% in the assay on Escherichia coli; 5.1% with Klebsiella pneumoniae; 11.3% in the assay on Candida albicans; -2.68% in the assay with Cryptococcus neoformans.
With `Cc1nn(-c2ccccc2)nc1C(=O)Nc1ccc2[nH]ncc2c1`, the Inhibition is 18.91% in the assay on Staphylococcus aureus; 2.54% in the assay with Acinetobacter baumannii; 5.87% in the assay with Escherichia coli; 6.45% in the assay with Klebsiella pneumoniae; -0.76% with Candida albicans; -15.47% in the assay with Cryptococcus neoformans.
Consider `O=c1c(O)cccc2cc(O)c(O)c(O)c12` [PURPUROGALLIN], for which the Inhibition was -28.9% in the assay on Staphylococcus aureus; 1.69% in the assay on Acinetobacter baumannii; 13.14% in the assay with Escherichia coli; 21.3% in the assay with Klebsiella pneumoniae; 53.6% in the assay with Candida albicans; -25.98% in the assay on Cryptococcus neoformans.
As for `NCC(=O)Nc1ccc(Cl)cc1C(=O)c1ccc[nH]1`, the Inhibition was -7.1% in the assay on Staphylococcus aureus; -14.48% with Acinetobacter baumannii; 6.3% with Escherichia coli; 6.27% in the assay on Klebsiella pneumoniae; 1.44% in the assay with Candida albicans; -13.13% in the assay on Cryptococcus neoformans.
With `CCC(C)n1c(C)cc(=O)n1C(C)CC` (stereo not drawn), the Inhibition was 2.1% in the assay on Staphylococcus aureus; -5.44% in the assay with Acinetobacter baumannii; -0.28% in the assay on Escherichia coli; 0.77% in the assay with Klebsiella pneumoniae; -0.29% in the assay with Candida albicans; -4.99% with Cryptococcus neoformans.
For `Cc1cc(/C=C2\SC(=S)NC2=O)cc(C)c1O`, the Inhibition is -3.17% in the assay on Staphylococcus aureus; -16.06% in the assay with Acinetobacter baumannii; 6.56% in the assay with Escherichia coli; 6.27% with Klebsiella pneumoniae; 8.55% in the assay on Candida albicans; -10.24% in the assay with Cryptococcus neoformans.
Turning to `Oc1ccc(Cc2ccc(Cl)cc2)c(O)c1`, the Inhibition is 10.37% in the assay on Staphylococcus aureus; -6.86% with Acinetobacter baumannii; 10.87% in the assay on Escherichia coli; 7.26% in the assay with Klebsiella pneumoniae; -0.85% with Candida albicans; -7.42% with Cryptococcus neoformans.
Take `COc1ccc(-c2cc3ccccc3[nH]2)cc1`: the Inhibition is 28.13% in the assay with Staphylococcus aureus; -0.84% in the assay on Acinetobacter baumannii; 12.2% in the assay on Escherichia coli; 0.29% in the assay on Klebsiella pneumoniae; -0.93% in the assay on Candida albicans; -13.44% with Cryptococcus neoformans.
`CN(C)c1ccc(/C=C2/C=C(c3ccc4c(c3)CCCC4)OC2=O)cc1`: the Inhibition in the assay on Staphylococcus aureus is 19.91%; in the assay on Acinetobacter baumannii it was -7.24%; with Escherichia coli it was 16.55%; in the assay with Klebsiella pneumoniae, 6.65%; in the assay with Candida albicans, 4.35%; with Cryptococcus neoformans it was 1.53%.
In the case of `CCCCN1CCN=C1S`, the Inhibition was 9.78% in the assay with Staphylococcus aureus; -11.78% in the assay on Acinetobacter baumannii; 10.98% in the assay with Escherichia coli; 14.43% in the assay with Klebsiella pneumoniae; -2.77% in the assay on Candida albicans; -2.57% in the assay on Cryptococcus neoformans.
Take `O=C1C(CO)C(CO)C(CO)C1CO` (stereo not drawn): the Inhibition with Staphylococcus aureus was 12.78%; in the assay on Acinetobacter baumannii, -16.04%; in the assay on Escherichia coli it was 12.18%; with Klebsiella pneumoniae, 2.22%; in the assay with Candida albicans, -0.61%; in the assay with Cryptococcus neoformans, -11.22%.
For `Cc1nc(SCC(=O)O)n[nH]1` [TIAZOTIC ACID], the Inhibition in the assay with Staphylococcus aureus was 14.48%; in the assay with Acinetobacter baumannii, -8.95%; in the assay with Escherichia coli, 7.99%; with Klebsiella pneumoniae, 14.92%; with Candida albicans, 2.04%; in the assay with Cryptococcus neoformans it was -0.18%.
For `Cc1cc2cc3c(=O)[nH]c(=O)cc-3n(CC(O)C(O)C(O)CO)c2cc1C` (stereo not drawn), the Inhibition in the assay on Staphylococcus aureus was 10.31%; in the assay with Acinetobacter baumannii, 8.52%; in the assay on Escherichia coli, -0.29%; in the assay on Klebsiella pneumoniae it was 10.28%; in the assay with Candida albicans, -1.58%; in the assay with Cryptococcus neoformans, -7.62%.
For the molecule `O=C(Nc1cccc2ccccc12)c1cc2c(cc1Br)OCO2`, the Inhibition is 5.22% in the assay with Staphylococcus aureus; 3.29% in the assay with Acinetobacter baumannii; 17.42% in the assay on Escherichia coli; 10.46% in the assay on Klebsiella pneumoniae; 2.94% in the assay on Candida albicans; -19.33% in the assay with Cryptococcus neoformans.

(Values after ChEMBL document CHEMBL4296182, “CO-ADD screening of NIH NCI Diversity Set V”.)
